Jurkat NFkB inh – lowers PMA/ionomycin-induced NF-kB signal in Jurkat cells; AID 435003; inhibition, % at 4 µM; PMA/ionomycin-induced NF-kB luciferase reporter, luminescence; 0.53% of 330,000 active; in the data active = inhibition above about 50%
TMEM16A act – activators or potentiators of mouse TMEM16A chloride channel | Q8BHY3 | HEK293 TMEM16A/YFP-H148Q/I152L, iodide quench fluorescence; hits give low values | B-score at 10 µM | 0.3% of 340,000 active | AID 623877;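 active = fluorescence-ratio B-score plate-corrected deviation score at least 3 library SD below zero, with starting fluorescence score within 5 deviations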;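 note: channel opened by trigger with iodide after compound preincubation; score built on the fluorescence ratio of max minus min over baseline; more negative score means more quench and so TMEM16A activation or potentiation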
Target sequence (Q8BHY3 whole entry, looked up): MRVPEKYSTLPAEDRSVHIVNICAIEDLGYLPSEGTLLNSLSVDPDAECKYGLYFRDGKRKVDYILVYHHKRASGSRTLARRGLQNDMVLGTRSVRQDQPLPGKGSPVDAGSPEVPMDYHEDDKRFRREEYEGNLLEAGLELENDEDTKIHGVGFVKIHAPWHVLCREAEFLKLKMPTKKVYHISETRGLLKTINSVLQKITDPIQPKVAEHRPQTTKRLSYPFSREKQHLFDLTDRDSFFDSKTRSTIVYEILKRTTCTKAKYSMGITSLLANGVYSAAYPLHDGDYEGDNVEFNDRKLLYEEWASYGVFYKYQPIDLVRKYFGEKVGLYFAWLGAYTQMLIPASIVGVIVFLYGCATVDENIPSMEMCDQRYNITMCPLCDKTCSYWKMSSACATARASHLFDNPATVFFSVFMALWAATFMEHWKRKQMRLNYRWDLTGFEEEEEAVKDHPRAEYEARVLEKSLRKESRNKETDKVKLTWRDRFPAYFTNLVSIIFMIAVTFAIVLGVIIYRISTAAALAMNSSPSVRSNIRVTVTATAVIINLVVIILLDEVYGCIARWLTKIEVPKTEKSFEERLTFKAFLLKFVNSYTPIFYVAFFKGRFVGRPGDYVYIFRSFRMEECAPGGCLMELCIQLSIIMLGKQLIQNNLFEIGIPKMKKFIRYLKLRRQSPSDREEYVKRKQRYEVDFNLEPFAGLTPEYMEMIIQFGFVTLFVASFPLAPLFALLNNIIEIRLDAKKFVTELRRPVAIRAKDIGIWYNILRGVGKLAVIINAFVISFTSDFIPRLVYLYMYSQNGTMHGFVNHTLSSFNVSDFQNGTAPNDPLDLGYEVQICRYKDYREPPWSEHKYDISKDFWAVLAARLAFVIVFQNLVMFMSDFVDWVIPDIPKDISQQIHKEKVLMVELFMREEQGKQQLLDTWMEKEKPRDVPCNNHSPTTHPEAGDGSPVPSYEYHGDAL
697 NFkB inh – lowers PMA/ionomycin-induced NF-kB signal in 697 B cells. 697 B-cell NF-kB luciferase reporter, 16 h. AID 435022. 0.33% of 330,000 active. inhibition, % at 4 µM; in the data active = inhibition above about 35%
TMEM16A inh – blocks the mouse calcium-activated chloride channel TMEM16A. HEK293 TMEM16A/YFP iodide influx fluorescence, ionomycin. normalized B-score (activity score, 25-100; higher = stronger inhibition) at 10 µM. 1.2% of 310,000 active;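 active = ratio plate-corrected score three or more library SD toward inhibition, starting fluorescence score within five deviations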;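 note: score derived from kinetic fluorescence span divided by baseline fluorescence per well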
KLF5 inh – kruppel-like factor 5 inhibition; DLD-1 KLF5 promoter-luciferase reporter, luminescence; inhibition, % at 5 µM; 0.23% of 290,000 active; AID 1700;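 active = inhibition above a per-plate limit of that plate's mean compound inhibition plus 3 SD, cut at about 60% in these data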;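 note: 0% = DMSO wells and 100% = LY294002 at 200 µM; higher means less KLF5 promoter-driven luciferase light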
aSyn UTR inh – 5' untranslated region of α-synuclein, MLPCN primary screen; alpha-synuclein 5'UTR reporter, inhibitor activity; inhibition, % (tested at 7.5 µM); 0.82% of 300,000 active; AID 1813; in the data active = inhibition above about 60%; inconclusive = no clear call, values can overlap the other calls;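 note: H4 neuroglioblastoma cells stably carrying SNCA 5'UTR luciferase fusion; 0% = DMSO wells and 100% = positive control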
697 NFkB conf – inhibitors of the PMA/ionomycin-induced NF-kB reporter in 697 B cells, retest. AID 449746. inhibition, % at 4 µM. shares compounds with 697 NFkB inh. 697 B-cell NF-kB luciferase, 16 h. 35% of 2,000 active; in the data active = inhibition mostly above about 28%, no sharp cut-off; inactive = mostly below about 22%
Active calls of the source: *; i = inactive; ? = inconclusive; nt = no result shown. A selection: hits, their analogues and other compounds. The true share with any hit is near 2.5%.

SMILES	Jurkat NFkB inh	TMEM16A act	697 NFkB inh	TMEM16A inh	KLF5 inh	aSyn UTR inh	697 NFkB conf
COc1ccc(NS(=O)(=O)c2cc(NC(=O)c3cc(=O)c4ccccc4o3)ccc2OC)cc1	7	i	38*	i	-5	10	33*
O=C(Nc1ccc(S(=O)(=O)Nc2nccs2)cc1)c1nn(-c2ccc(F)cc2)ccc1=O	9	i	-7	i	-26	12	nt
O=C(NCC(O)c1ccccc1)c1ccc(Cl)c(S(=O)(=O)N2CCCC2)c1 (configuration not stated)	-19	i	-32	i	nt	-96	nt
COc1cc(OC)cc(C(=O)NCC(=O)OCC(=O)/C=C2/N(C)c3ccccc3C2(C)C)c1	9	i	-8	i	-10	11	nt
Cc1ccc(-c2cc3onc(-c4ccccc4)c3c(=O)n2C)cc1	-100	i	-346	i	nt	nt	-385
Nc1ccc(-c2cc3ccccc3oc2=O)cc1	-23	i	61*	i	37	106*	48*
O=S(=O)(c1cnc(Cl)c(Cl)c1)N1CCCc2ccccc21	19	i	43*	i	5	-34	37*
Cn1cccc1-c1cc(C(=O)N/N=C/c2ccccc2Cl)[nH]n1	-48	i	-44	i	-143	-1	nt
CN(C)Cc1c(O)ccc2ccccc12	-10	i	8	i	-8	-16	nt
COc1cc(/C=N/NC(=O)c2sc3nc(C)cc(C)c3c2N)ccc1O	7	i	43*	i	-25	1	18
O=C(CCCOc1ccc(Cl)cc1)N1CCOCC1	-2	i	-4	i	-28	-13	nt
CCCN(CCC)C(=O)c1cc([N+](=O)[O-])cc2c1-c1ccc([N+](=O)[O-])cc1C2=C(C#N)C#N	-1	nt	2	i	-52	0	nt
Cc1nc2cc(-c3cccc(F)c3)nn2c(C)c1CCC(=O)NC(C)CCc1ccco1 (configuration not stated)	24	i	42*	i	-20	51	37*
COc1ccc(NC(=O)CSc2n[nH]c(=O)n2C2CC2)cc1OC	-2	i	-4	nt	nt	nt	nt
CN(C(=O)CSc1nnnn1C)C1(C#N)CCCCC1	4	i	13	nt	nt	nt	nt
CCN(C(=O)c1cc(Cl)ccc1Cl)C1CCS(=O)(=O)C1 (configuration not stated)	-4	i	7	i	nt	3	nt
Cc1cc(C)c2nc(NC(=O)c3ccco3)sc2c1	-135	i	-298	i	-44	34	-406
COC(=O)c1sc2nc(C)cc(C)c2c1N	-33	i	-22	i	-33	-39	nt
CCSc1ncc(Cl)c(C(=O)Nc2sc3c(c2C(=O)NCc2cccnc2)CCCC3)n1	14	i	38*	i	-16	7	25*
COc1ccc2c(ccc[n+]2[O-])c1	nt	i	nt	nt	nt	nt	nt
Cc1ccc(CSCCNC(=O)c2ccc(NS(C)(=O)=O)cc2)cc1	-12	i	36*	i	-7	8	-4
CC(=O)c1ccc(NS(=O)(=O)c2cc(-c3cnc(C4CC4)o3)ccc2C)cc1	0	i	-11	i	-32	33	nt
C=C(C)[C@@H]1CCC2(C(=O)O)CC[C@]3(C)[C@H](CC[C@@H]4[C@@]5(C)CCC(=O)C(C)(C)[C@@H]5CC[C@]43C)[C@@H]12 (some centres not stated)	3	i	80*	i	10	2	61*
O=Nc1c(-c2c(O)[nH]c3cc(Br)ccc23)[nH]c2ccccc12	39	i	-321	i	4	77*	-349
N=c1ccn(Cc2c(Cl)cccc2Cl)cc1	42	i	47*	i	-26	13	57*
SMILES	Jurkat NFkB inh	TMEM16A act	697 NFkB inh	TMEM16A inh	KLF5 inh	aSyn UTR inh	697 NFkB conf
COC(=O)c1c(-c2cc(OC)cc(OC)c2)sc2ccc(OC)cc12	-15	i	-3	nt	nt	nt	nt
CCOC(=O)N1CCN(CC(=O)Nc2ccc([N+](=O)[O-])cc2C(=O)Nc2ccccc2F)CC1	42	i	38*	i	35	11	39*
COc1cc2c(c(OC)c1OC)C(=O)CO2	nt	i	nt	nt	nt	nt	nt
Cc1cccc(-c2nc(CSc3nc4c(c(=O)[nH]3)CCC4)c(C)o2)c1	24	i	39*	i	14	8	21
c1ccc(-c2csc(Nc3nc(N4CCOCC4)nc(N4CCOCC4)n3)n2)cc1	-11	i	22	i	-27	-19	nt
CCOC(=O)C1CCCCN1C(=O)c1oc2c(Cl)cc(C)cc2c1C (configuration not stated)	-1	i	-7	i	-6	-1	nt
Cc1ccc(S(=O)(=O)N(C)c2ccc(OCC(=O)Nc3nc4c(ccc5ccccc54)s3)cc2)cc1	-5	i	-25	i	1	-9	nt
OCC1OC(n2cnc3ccccc32)CC1O (configuration not stated)	-4	i	12	i	-5	10	nt
N=c1ccn(Cc2ccccc2Cl)cc1	41	i	46*	i	-15	3	48*
CCC(C)c1ccccc1N1CC(C(=O)Nc2cccc(S(=O)(=O)N3CCOCC3)c2)CC1=O (configuration not stated)	7	i	0	i	-1	-2	nt
CCn1c(=O)cc(OCC(=O)NCc2ccco2)c2ccccc21	10	i	7	i	-24	4	nt
CCOc1cc(/C=N\Nc2nc(Nc3ccccc3)nc(N3CCOCC3)n2)ccc1OC(=O)c1ccco1	-62	i	59*	i	12	-91	46*
CCc1ccc(NC(=O)C2=CC=CN3CCS(=O)(=O)N=C23)cc1	-18	i	0	nt	nt	nt	nt
CCCCCCn1c(-c2ccco2)nc2oc3cc(OC)ccc3c(=O)c2c1=O	7	i	42*	i	-2	-53	35*
Cc1ccccc1-c1cc(C(=O)NCc2cccc(C(F)(F)F)c2)n(CC2CC(c3cccnc3)=NO2)n1 (configuration not stated)	3	i	-2	nt	nt	nt	nt
Cc1ccc(Nc2nc(N3CCN(C)CC3)nc(N)c2[N+](=O)[O-])cc1C	5	nt	-25	i	2	36	nt
CNC(=O)C1CC(=O)N(c2ccc(OCC(=O)Nc3ccc(OC)cc3)cc2)C1 (configuration not stated)	-3	i	4	nt	nt	nt	nt
Cc1ccc(Nc2nc(N/N=C\c3ccc4c(c3)OCO4)nc(N3CCOCC3)n2)cc1	-28	i	56*	i	-49	-30	42*
Cc1ccc(C(=O)NC(=S)NNC(=O)c2ccccc2)cc1	-15	i	-17	i	5	-18	nt
O=C(N/N=C/c1ccc(F)cc1)c1cc(-c2ccc3c(c2)OCO3)n[nH]1	-10	i	-11	i	-31	-22	nt

From PubChem
